Measured values taken from PubChem BioAssay (EPA / NIEHS).
“And” between values parts separate entries of the source, which are not always exact repeats. Equal entries are not always repeated. A structure can be active in one record and inactive in another. The source made the active and inactive calls. Rule for the calls: active = hit-call score of the fitted dose curve at least 0.9, where 1 is the maximum; inactive = score below 0.9.

What was measured:
Settings in all cases: mRNA level, 48 h; actives raise or lower the signal
[1] = read-out: Glutathione S-Transferase (GSTA2), GSTA2 (gene 2939); assay: LTEA_HepaRG_GSTA2: Life Technologies and Expression Analysis (LTEA) Assay for Glutathione S-Transferase (GSTA2) using HepaRG (AID 2283497)
Outline: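 Human HepaRG cells, plated 48 h, then exposed in serum-free induction medium for 48 h to eight half-log concentrations up to 100 uM in 0.5% DMSO, duplicate. GSTA2 mRNA by qRT-PCR, normalized to ACTB/GAPDH/POLR2A; bidirectional fit versus DMSO.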

[2] = read-out: Glutamate-cysteine ligase catalytic (GCLC), GCLC (gene 2729); assay: LTEA_HepaRG_GCLC: Life Technologies and Expression Analysis (LTEA) Assay for Glutamate-cysteine ligase catalytic (GCLC) using HepaRG (AID 2283498)
Outline: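 Differentiated human HepaRG cells, plated 48 h then switched to serum-free induction medium, were exposed in duplicate for 48 h to 8 half-log concentrations topping at 100 uM in 0.5% DMSO. GCLC mRNA was quantified by qRT-PCR against ACTB, GAPDH and POLR2A.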

[3] = read-out: growth arrest and DNA damage 45 (GADD45G), GADD45G (gene 10912); assay: LTEA_HepaRG_GADD45G: Life Technologies and Expression Analysis (LTEA) Assay for growth arrest and DNA damage 45 (GADD45G) using HepaRG (AID 2283499)
Outline: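 Gain or loss of GADD45G mRNA, quantified by TaqMan qRT-PCR against three housekeeping genes, is fitted in both directions relative to 0.5% DMSO. Human HepaRG cultures receive test chemical for 48 h at up to 100 uM.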

[4] = read-out: Glutamate-cysteine ligase regulatory (GCLM), GCLM (gene 2730); assay: LTEA_HepaRG_GCLM: Life Technologies and Expression Analysis (LTEA) Assay for Glutamate-cysteine ligase regulatory (GCLM) using HepaRG (AID 2283500)
Outline: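 Human liver HepaRG cultures receive test chemicals for 48 hours at up to 100 uM in 0.5% DMSO. GCLM expression is measured by qRT-PCR and analysed for increases or decreases against vehicle.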

[5] = read-out: Glutathione S-transferase M3 (GSTM3), GSTM3 (gene 2947); assay: LTEA_HepaRG_GSTM3: Life Technologies and Expression Analysis (LTEA) Assay for Glutathione S-transferase M3 (GSTM3) using HepaRG (AID 2283501)
Outline: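 HepaRG, plated 48 h, then serum-free induction medium; test chemical 48 h, duplicate; 100 uM top, half-log x8, 0.5% DMSO. Read-out: GSTM3 mRNA (TaqMan qRT-PCR, Fluidigm array). Bidirectional fit vs DMSO.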

[6] = read-out: Heat shock 70 kDa protein 1 (HSPA1A), gene 3303; assay: LTEA_HepaRG_HSPA1A: Life Technologies and Expression Analysis (LTEA) Assay for Heat shock 70 kDa protein 1 (HSPA1A) using HepaRG (AID 2283502)
Outline: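 HSPA1A induction in human HepaRG liver cells is measured after 48 h of chemical treatment (100 uM maximum, 0.5% DMSO vehicle). Expression comes from qRT-PCR normalized to endogenous controls.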

[7] = read-out: Hypoxia-inducible factor 1-alpha (Homo sapiens) (UniProt Q16665); assay: LTEA_HepaRG_HIF1A: Life Technologies and Expression Analysis (LTEA) Assay for Hypoxia-inducible factor 1 (HIF1A) Trancription factor using HepaRG (AID 2283503);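 note: HIF1A transcript by TaqMan qRT-PCR normalized to ACTB GAPDH and POLR2A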
Outline: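 HepaRG, 48 h exposure, 8-pt half-log series from 100 uM, 0.5% DMSO vehicle, duplicates. Readout: HIF1A transcript by qRT-PCR (Fluidigm array), housekeeping-normalised. Bidirectional curve fit vs DMSO baseline.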

[8] = read-out: 3-Hydroxy-3-Methylglutaryl-CoA Synthase 2 (HMGCS2), HMGCS2 (gene 3158); assay: LTEA_HepaRG_HMGCS2: Life Technologies and Expression Analysis (LTEA) Assay for 3-Hydroxy-3-Methylglutaryl-CoA Synthase 2 (HMGCS2) using HepaRG (AID 2283504)
Outline: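 HepaRG, plated 48 h then switched to serum-free induction media; cmpd 8-pt, max 100 uM, 1/2-log, 0.5% DMSO, n=2, 48 h. HMGCS2 mRNA by Fluidigm TaqMan qRT-PCR, ACTB/GAPDH/POLR2A norm; bidirectional fit vs DMSO.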

[9] = read-out: HGF (gene 3082); assay: LTEA_HepaRG_HGF: Life Technologies and Expression Analysis (LTEA) Assay for Hepatocyte Growth Facto (HGF) using HepaRG (AID 2283505)
Outline: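 Read-out is HGF transcript level by qRT-PCR, normalized to three housekeeping genes, fitted bidirectionally against 0.5% DMSO vehicle. Human HepaRG cells received test chemicals for 48 h at up to 100 uM.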

[10] = read-out: Insulin Like Growth Factor 1 (IGF1), IGF1 (gene 3479); assay: LTEA_HepaRG_IGF1: Life Technologies and Expression Analysis (LTEA) Assay for Insulin Like Growth Factor 1 (IGF1) using HepaRG (AID 2283506)
Outline: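 Using human HepaRG liver cells, IGF1 transcript induction or suppression is measured 48 h after dosing across eight concentrations capped at 100 uM. Values derive from bidirectional concentration-response fitting with DMSO as baseline.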

Measured: AC50

Sequence of Hypoxia-inducible factor 1-alpha (Homo sapiens) (Q16665 whole entry, looked up): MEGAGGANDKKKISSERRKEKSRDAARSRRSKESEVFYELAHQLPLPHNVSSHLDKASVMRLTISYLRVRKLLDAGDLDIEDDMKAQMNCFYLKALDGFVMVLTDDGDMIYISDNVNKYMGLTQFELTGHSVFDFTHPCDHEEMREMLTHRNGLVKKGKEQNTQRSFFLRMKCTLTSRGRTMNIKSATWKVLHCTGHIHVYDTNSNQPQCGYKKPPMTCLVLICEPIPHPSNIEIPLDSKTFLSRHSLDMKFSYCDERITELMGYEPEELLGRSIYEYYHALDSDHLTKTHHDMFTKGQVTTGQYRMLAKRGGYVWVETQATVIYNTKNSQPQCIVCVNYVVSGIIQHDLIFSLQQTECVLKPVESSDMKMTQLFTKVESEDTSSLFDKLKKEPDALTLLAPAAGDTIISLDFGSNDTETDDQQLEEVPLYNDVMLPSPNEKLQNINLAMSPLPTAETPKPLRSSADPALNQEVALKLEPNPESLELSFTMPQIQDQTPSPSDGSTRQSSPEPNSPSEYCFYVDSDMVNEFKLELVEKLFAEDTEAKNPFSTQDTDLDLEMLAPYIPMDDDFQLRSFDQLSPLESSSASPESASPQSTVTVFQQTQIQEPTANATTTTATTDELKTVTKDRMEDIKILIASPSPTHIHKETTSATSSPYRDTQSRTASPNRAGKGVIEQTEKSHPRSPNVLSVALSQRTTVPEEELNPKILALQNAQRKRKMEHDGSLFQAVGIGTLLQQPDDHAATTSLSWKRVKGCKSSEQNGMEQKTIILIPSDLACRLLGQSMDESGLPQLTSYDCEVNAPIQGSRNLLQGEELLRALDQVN

CCCOC(=O)NCCCN(C)C
not listed: [9] | [10]
inactive: all other assays above

CCC(C)OC(=O)N1CCCCC1CCO (stereo not given)
not listed: [10]
inactive: all other assays above

CC(C)(c1ccc(O)cc1)c1ccc(O)cc1
active: [6] 0.0172 µM
inactive: [1] | [2] | [3] | [4] | [5] | [6] | [7] | [9]

OB(O)O
not listed: [10]
inactive: all other assays above

COCCO
not listed: [8] | [10]
inactive: all other assays above

CCCCOC(=O)C(C)Oc1ccc(Oc2ccc(C(F)(F)F)cn2)cc1 (stereo not given)
not listed: [10]
inactive: all other assays above

CCNc1nc(N)nc(Cl)n1
not listed: [8] | [10]
inactive: all other assays above

COC(=O)c1ccccc1C(=O)O
not listed: [10]
inactive: all other assays above

S=C(S)NCCNC(=S)S.[Mn+2].[S-]C([S-])=NCCN=C([S-])[S-].[Zn+2]
inactive: [2] | [4] | [5] | [6] | [7] | [9]
active: [1] 890 nM and 1.14 µM and 997 nM | [3] 3.67 µM and 2.31 µM and 3.97 µM | [4] 25 µM | [5] 0.827 µM | [6] 1.21 µM and 4.71 µM | [7] 1.63 µM | [9] 3.68 µM and 9.89 µM | [10] 1.35 µM and 1.45 µM and 2.57 µM

COc1c(Cl)ccc(Cl)c1C(=O)O
not listed: [8] | [10]
inactive: all other assays above

CCCN(CCC)c1c([N+](=O)[O-])cc(C(F)(F)F)c(N)c1[N+](=O)[O-]
active: [4] 28.6 µM | [6] 50 µM
not listed: [8] | [10]
inactive: all other assays above

CCOC(=O)C(C)Oc1ccc(Oc2cnc3cc(Cl)ccc3n2)cc1 (stereo not given)
active: [1] 15 µM
not listed: [8] | [10]
inactive: all other assays above

CCCCOC(=O)[C@@H](C)Oc1ccc(Oc2ccc(C(F)(F)F)cn2)cc1
not listed: [10]
inactive: all other assays above

O=C(c1ccc(O)cc1O)c1ccc(O)cc1O
not listed: [8] | [10]
inactive: all other assays above

CC1(C)C(C=C(Cl)Cl)C1C(=O)OCc1cccc(Oc2ccccc2)c1 (stereo not given)
not listed: [8] | [10]
inactive: all other assays above

CCCCC(CC)COC(=O)c1ccccc1C(=O)O (stereo not given)
not listed: [8] | [10]
inactive: all other assays above

C[C@]12CC[C@@H]3c4ccc(O)cc4C[C@@H](CCCCCCCCCS(=O)CCCC(F)(F)C(F)(F)F)[C@H]3[C@@H]1CC[C@@H]2O (stereo not given in full)
active: [1] 28.1 µM | [2] 19.9 µM | [3] 13 µM | [4] 0.0464 µM | [5] 29.8 µM | [9] 44.4 nM
inactive: [6] | [7]

S=C([S-])NCCNC(=S)[S-].[Mn+2]
active: [1] 2.38 µM | [3] 4.33 µM | [4] 8.92 µM | [5] 1.88 µM | [7] 3.12 µM | [8] 5.04 µM | [9] 7500 nM
inactive: [2] | [6]

CCCCCCC(C)OC(=O)COc1nc(F)c(Cl)c(N)c1Cl (stereo not given)
inactive: all assays above

CCCOC(=O)c1ccc(C(=O)OCCC)nc1
not listed: [8] | [10]
inactive: all other assays above

CCSC(=O)N(CC(C)C)CC(C)C
not listed: [8] | [10]
inactive: all other assays above

O=C(O)c1ccccc1
not listed: [10]
inactive: all other assays above

c1ccc2[nH]c(-c3cscn3)nc2c1
active: [2] 50 µM
not listed: [8] | [10]
inactive: all other assays above

N[C@@H](Cc1cc(I)c(Oc2ccc(O)c(I)c2)c(I)c1)C(=O)O
inactive: [3] | [4] | [6] | [9]
active: [1] 58.3 µM | [2] 40 µM | [5] 0.613 µM | [7] 0.00253 µM | [8] 0.00253 µM

C[C@]12C[C@H](O)[C@H]3[C@@H](CCC4=CC(=O)CC[C@@]43C)[C@@H]1CC[C@@H]2C(=O)CO
not listed: [8] | [10]
inactive: all other assays above

CCN(Cc1c(F)cccc1Cl)c1c([N+](=O)[O-])cc(C(F)(F)F)cc1[N+](=O)[O-]
inactive: [3] | [5] | [7] | [9]
active: [1] 11.7 µM | [2] 50 µM | [4] 50 µM | [6] 50 µM
